Results taken from PubChem BioAssay AID1159580 (chemical genetic matrix, 2015).
Where “and” joins values, the source holds several entries; their conditions need not be identical. Identical values can stand only once. About 2,000 (36%) of roughly 5,500 compounds were called active. Roughly 18% stayed inconclusive and do not appear here. No stated cut-off is given here; in the data, active means normalized growth mostly below about 0.91 (no sharp cut-off); inconclusive means no clear call, values can overlap the other calls; inactive means mostly above about 0.92. Some of the results follow.

Test: chemical genetic growth profiling, strain panel (AID 1159580);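 further: tested at 20 µM; growth read once vehicle control cultures reached saturation at 30 °C; 1 = growth at the plate median or of vehicle wells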
Conditions: S. cerevisiae deletion strains, growth OD

O=C1OC(=O)C2C3CCC(O3)C12 (stereo not given)
normalized growth (locus YAL013W, strain DEP1, stronger effect = lower value): 1.03 (inactive) | normalized growth (locus YAL021C, strain ccr4, stronger effect = lower value): 1.02 (inactive) | normalized growth (locus YAL026C, strain drs2, stronger effect = lower value): 1.02 (inactive) | normalized growth (locus YAL030W, strain snc1, stronger effect = lower value): 1.03 (inactive) | normalized growth (locus YAL040C, strain CLN3, stronger effect = lower value): 1 (inactive) | normalized growth (locus YBL061C, strain skt5, stronger effect = lower value): 1.01 (inactive) | normalized growth (locus YBR009C, strain hhf1, stronger effect = lower value): 1 (inactive) | normalized growth (locus YBR021W, strain FUR4, stronger effect = lower value): 0.947 (inactive) | normalized growth (locus YBR023C, strain chs3, stronger effect = lower value): 1.02 (inactive) | normalized growth (locus YBR171W, strain sec66, stronger effect = lower value): 1.02 (inactive) | normalized growth (locus YBR229C, strain ROT2, stronger effect = lower value): 1 (inactive) | normalized growth (locus YBR231C, strain swc5, stronger effect = lower value): 1 (inactive) | normalized growth (locus YBR279W, strain paf1, stronger effect = lower value): 1 (inactive) | normalized growth (locus YCL011C, strain gbp2, stronger effect = lower value): 1.01 (inactive) | normalized growth (locus YCL016C, strain dcc1, stronger effect = lower value): 1.03 (inactive) | normalized growth (locus YCL029C, strain bik1, stronger effect = lower value): 0.966 (inactive) | normalized growth (locus YCL061C, strain MRC1 (second series), stronger effect = lower value): 1 (inactive) | normalized growth (locus YCL069W, strain vba3, stronger effect = lower value): 0.994 (inactive) | normalized growth (locus YCR088W, strain abp1, stronger effect = lower value): 1.01 (inactive) | normalized growth (locus YDL005C, strain med2, stronger effect = lower value): 1.01 (inactive) | normalized growth (locus YDL035C, strain GPR1, stronger effect = lower value): 1.01 (inactive) | normalized growth (locus YDL040C, strain nat1, stronger effect = lower value): 1 (inactive) | normalized growth (locus YDL074C, strain BRE1, stronger effect = lower value): 1.01 (inactive) | normalized growth (locus YDL101C, strain DUN1, stronger effect = lower value): 1.01 (inactive) | normalized growth (locus YDL134C, strain PPH21, stronger effect = lower value): 1.02 (inactive) | normalized growth (locus YDL185W, strain tfp1, stronger effect = lower value): 0.937 (inactive) | normalized growth (locus YDL192W, strain arf1, stronger effect = lower value): 0.977 (inactive) | normalized growth (locus YDR001C, strain nth1, stronger effect = lower value): 1 (inactive) | normalized growth (locus YDR069C, strain doa4, stronger effect = lower value): 1.01 (inactive) | normalized growth (locus YDR101C, strain arx1, stronger effect = lower value): 0.982 (inactive) | normalized growth (locus YDR137W, strain rgp1, stronger effect = lower value): 1.06 (inactive) | normalized growth (locus YDR150W, strain NUM1, stronger effect = lower value): 1.03 (inactive) and 1 (inactive) | normalized growth (locus YDR159W, strain sac3, stronger effect = lower value): 0.98 (inactive) | normalized growth (locus YDR162C, strain NBP2, stronger effect = lower value): 0.987 (inactive) | normalized growth (locus YDR195W, strain ref2): 0.975 (inactive) | normalized growth (locus YDR297W, strain sur2, stronger effect = lower value): 0.998 (inactive) | normalized growth (locus YDR318W, strain mcm21, stronger effect = lower value): 0.981 (inactive) | normalized growth (locus YDR334W, strain swr1, stronger effect = lower value): 0.992 (inactive) | normalized growth (locus YDR335W, strain msn5, stronger effect = lower value): 1.02 (inactive) | normalized growth (locus YDR363W, strain ESC2, stronger effect = lower value): 1.03 (inactive) | normalized growth (locus YDR388W, stronger effect = lower value): 0.956 (inactive) | normalized growth (locus YDR392W, strain spt3, stronger effect = lower value): 1.09 (inactive) | normalized growth (locus YDR502C, strain sam2, stronger effect = lower value): 0.966 (inactive) | normalized growth (locus YEL003W, strain gim4, stronger effect = lower value): 1.01 (inactive) | normalized growth (locus YEL037C, strain rad23, stronger effect = lower value): 1.02 (inactive) | normalized growth (locus YEL061C, strain CIN8 (second series), stronger effect = lower value): 1 (inactive) | normalized growth (locus YEL061C, strain CIN8, stronger effect = lower value): 1.02 (inactive) | normalized growth (locus YER002W, strain NOP16, stronger effect = lower value): 1.02 (inactive) | normalized growth (locus YER015W, strain faa2, stronger effect = lower value): 1.01 (inactive) | normalized growth (locus YER016W, strain bim1, stronger effect = lower value): 1.01 (inactive) | normalized growth (locus YER110C, stronger effect = lower value): 0.97 (inactive) | normalized growth (locus YER111C, strain swi4, stronger effect = lower value): 1.02 (inactive) | normalized growth (locus YER155C, strain BEM2 (second series), stronger effect = lower value): 1.02 (inactive) | normalized growth (locus YER155C, strain BEM2, stronger effect = lower value): 1.02 (inactive) | normalized growth (locus YER167W, strain BCK2, stronger effect = lower value): 1 (inactive) | normalized growth (locus YFR010W, strain ubp6, stronger effect = lower value): 0.967 (inactive) | normalized growth (locus YGL078C, strain dbp3, stronger effect = lower value): 0.98 (inactive) | normalized growth (locus YGL086W, strain mad1, stronger effect = lower value): 0.995 (inactive) | normalized growth (locus YGL167C, strain pmr1, stronger effect = lower value): 1.01 (inactive) | normalized growth (locus YGL173C, strain kem1, stronger effect = lower value): 1 (inactive) | normalized growth (locus YGL227W, strain vid30, stronger effect = lower value): 0.996 (inactive) | normalized growth (locus YGL240W, strain doc1, stronger effect = lower value): 0.981 (inactive) | normalized growth (locus YGL248W, strain PDE1, stronger effect = lower value): 1.01 (inactive) | normalized growth (locus YGL253W, strain hxk2, stronger effect = lower value): 1.03 (inactive) | normalized growth (locus YGR078C, strain PAC10, stronger effect = lower value): 1.03 (inactive) | normalized growth (locus YGR135W, strain pre9, stronger effect = lower value): 0.967 (inactive) | normalized growth (locus YGR229C, strain SMI1, stronger effect = lower value): 1.02 (inactive) | normalized growth (locus YGR252W, strain gcn5, stronger effect = lower value): 0.982 (inactive) | normalized growth (locus YHR013C, strain ard1, stronger effect = lower value): 1.05 (inactive) | normalized growth (locus YHR027C, strain rpn1, stronger effect = lower value): 1.04 (inactive) | normalized growth (locus YHR030C, strain SLT2, stronger effect = lower value): 1.01 (inactive) and 0.877 (inactive) | normalized growth (locus YHR079C, strain IRE1 (second series), stronger effect = lower value): 0.98 (inactive) | normalized growth (locus YHR079C, strain IRE1, stronger effect = lower value): 0.919 (inactive) | normalized growth (locus YHR094C, strain hxt1, stronger effect = lower value): 0.98 (inactive) | normalized growth (locus YHR129C, strain ARP1, stronger effect = lower value): 1.03 (inactive) | normalized growth (locus YHR142W, strain chs7, stronger effect = lower value): 1.04 (inactive) | normalized growth (locus YHR200W, strain rpn10, stronger effect = lower value): 0.977 (inactive) | normalized growth (locus YIL066C, strain RNR3, stronger effect = lower value): 1.02 (inactive) | normalized growth (locus YIL073C, strain SPO22, stronger effect = lower value): 1.02 (inactive) | normalized growth (locus YIL125W, strain kgd1, stronger effect = lower value): 0.973 (inactive) | normalized growth (locus YIR030C, strain dcg1, stronger effect = lower value): 0.985 (inactive) | normalized growth (locus YJL092W, strain hpr5, stronger effect = lower value): 1.01 (inactive) | normalized growth (locus YJL095W, strain BCK1 (second series), stronger effect = lower value): 1.01 (inactive) | normalized growth (locus YJL095W, strain BCK1, stronger effect = lower value): 1 (inactive) and 0.875 (active) | normalized growth (locus YJL115W, strain asf1, stronger effect = lower value): 1 (inactive) | normalized growth (locus YJL129C, strain trk1, stronger effect = lower value): 1.03 (inactive) | normalized growth (locus YJL134W, strain LCB3, stronger effect = lower value): 1.01 (inactive) | normalized growth (locus YJL154C, strain vps35, stronger effect = lower value): 0.999 (inactive) | normalized growth (locus YJL164C, strain tpk1, stronger effect = lower value): 1 (inactive) | normalized growth (locus YJL166W, strain qcr8, stronger effect = lower value): 0.99 (inactive) | normalized growth (locus YJL168C, strain set2, stronger effect = lower value): 0.984 (inactive) | normalized growth (locus YJL187C, strain SWE1 (second series), stronger effect = lower value): 1.01 (inactive) | normalized growth (locus YJR043C, strain POL32, stronger effect = lower value): 1 (inactive) | normalized growth (locus YJR066W, strain TOR1, stronger effect = lower value): 0.872 (inactive) | normalized growth (locus YJR075W, strain HOC1, stronger effect = lower value): 1.02 (inactive)
